This is an account of results in PubChem BioAssay (NCATS).

“And” between values parts separate entries of the source, which are not always exact repeats. Equal entries are not always repeated. Inconclusive results are not listed. Values without a mark were called inactive. The source made the active and inactive calls. Calls follow the shape of the dose curve; as a rule, active = well fitted activation curve with a large enough effect; inconclusive = small, poorly fitted or top-dose-only effect; inactive = no such curve, though single readings can be large or run the other way.
Potency is read from the fitted curve at half-maximal effect.

In this experiment the target is Cellular tumor antigen p53 (Homo sapiens) (UniProt P04637). The experiment is described as follows: Primary qHTS for small molecule compounds that upregulate eGFP-tagged delta133p53alpha (in N-terminal) cells. (AID 2060322). Also: nearly all actives have a fitted effect of over 75% in size.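 As to activation: series mostly up to about 56 µM; 0% = DMSO vehicle and 100% = reference activator.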 To be noted: NCI-H358 eGFP-delta133p53alpha fluorescence, 24 h; activation: hits give high values. Summed up: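 NCI-H358 cells pre-induced 24 h with 10 ng/ml doxycycline to express N-terminal eGFP-delta133p53alpha, then dosed 24 h at 37C without doxycycline; fixed, Hoechst-stained, GFP intensity by laser scanning cytometry, normalized to DMSO (0%) and 57.5 uM 5-azacytidine (100%).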
Cellular tumor antigen p53 (Homo sapiens), sequence (P04637 whole entry, looked up): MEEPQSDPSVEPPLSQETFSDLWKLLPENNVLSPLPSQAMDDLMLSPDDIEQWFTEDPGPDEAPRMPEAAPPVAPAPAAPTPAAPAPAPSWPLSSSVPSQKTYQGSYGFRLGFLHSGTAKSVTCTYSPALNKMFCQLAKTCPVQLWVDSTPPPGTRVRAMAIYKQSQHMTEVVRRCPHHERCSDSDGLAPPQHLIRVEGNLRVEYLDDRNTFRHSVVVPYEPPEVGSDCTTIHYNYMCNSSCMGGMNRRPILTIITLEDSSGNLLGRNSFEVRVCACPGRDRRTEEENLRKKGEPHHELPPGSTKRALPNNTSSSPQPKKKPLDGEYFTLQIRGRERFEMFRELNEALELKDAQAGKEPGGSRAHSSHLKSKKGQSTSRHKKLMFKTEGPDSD
For `CC(=O)[C@@]1(O)CC[C@H]2[C@@H]3C[C@H](C)C4=CC(=O)C=C[C@]4(C)[C@@]3(F)[C@@H](O)C[C@@]21C`, the activation was -11.7%.

As for `O=c1ccc2ccccc2o1`, the activation was 9.21%.

For `O=C(O)C(S)C(S)C(=O)O` (stereo not drawn), the activation is -37.9%.

As to `CCOc1c(N2CCOCC2)cnn(C)c1=O`, the activation is -4.18%.

For the compound `C#C[C@]1(O)CC[C@@H]2[C@@H]3CCC4=CC(=O)CC[C@@H]4[C@H]3CC[C@@]21CC`, the activation was 25.3%.

Turning to `CCOC(=O)c1cc(=O)c2c(OCC(COc3cccc4oc(C(=O)OCC)cc(=O)c34)OC(=O)[C@@H](N)CCCCN)cccc2o1`, the Potency is 27.6 µM (active).

Turning to `CCCCCCn1c(=O)c2c(ncn2C)n(C)c1=O`, the activation was -5.08%.

Consider `CC[N+](CC)(CC)CCOc1ccc(/C=C/c2ccccc2)cc1`, for which the activation was -19.2%.

As for `CC(=O)OC[C@H]1O[C@@H](n2cnc(N)nc2=O)[C@H](OC(C)=O)[C@@H]1OC(C)=O`, the activation was -22.3%.

For the compound `CCOc1cc(NC(C)=O)ccc1C(=O)OC`, the activation is -3.95%.

For `N=C(N=C(N)N)N1CCOCC1`, the activation is 1.67% and -4.92%.

As to `CCCCOCCOC(=O)c1cccnc1`, the activation was -10.7%.

Take `O=C(NCCCN1CCOCC1)c1ccc(Cl)cc1`: the activation was -23.2%.

Regarding `COc1cc(-c2ccc(=O)[nH]n2)ccc1OC(F)F`, the activation was 2.51%.

As to `CNC(=O)c1ccccc1Sc1ccc2c(C=Cc3ccccn3)n[nH]c2c1`, the activation is -28.7%.

Regarding `N[C@H](C(=O)O)c1ccc(O)cc1`, the activation was -13.4%.

In the case of `CCOC(=O)c1cccc(N)c1`, the activation is -1.67%.

Regarding `CCN(CC)CCc1nc(-c2ccccc2)no1`, the activation was -25.1%.

As to `CCCCNC(=O)NS(=O)(=O)c1ccc(N)cc1`, the activation is -14.2%.

Turning to `CN(C)CCN(Cc1ccccc1)c1ccccn1`, the activation was 24.3%.

Take `CC[C@@]1(O)C(=O)OCc2c1cc1n(c2=O)Cc2c-1nc1ccccc1c2/C=N/OC(C)(C)C`: the Potency was 0.0978 µM (active).

Take `COc1cc(NS(=O)(=O)c2ccc(N)cc2)ncn1`: the activation was -5.86%.

On to `C[C@H](CCC(=O)O)[C@H]1CC[C@H]2[C@@H]3[C@H](O)C[C@@H]4C[C@H](O)CC[C@]4(C)[C@@H]3CC[C@]12C`, for which the activation was -19.5%.
